The campaign covered roughly 340,000 compounds. About 3,300 (0.97%) were called active.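 Rule for the calls: active = mean activation above about 17%, with every replicate also reaching it (limit read from the data, passing the limit was not always enough); inconclusive = only one of the two conditions met; inactive = the rest.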 The sample as a whole holds a higher share of actives than the screen did.

Protein FosB (Mus musculus), sequence (P13346 whole entry, looked up): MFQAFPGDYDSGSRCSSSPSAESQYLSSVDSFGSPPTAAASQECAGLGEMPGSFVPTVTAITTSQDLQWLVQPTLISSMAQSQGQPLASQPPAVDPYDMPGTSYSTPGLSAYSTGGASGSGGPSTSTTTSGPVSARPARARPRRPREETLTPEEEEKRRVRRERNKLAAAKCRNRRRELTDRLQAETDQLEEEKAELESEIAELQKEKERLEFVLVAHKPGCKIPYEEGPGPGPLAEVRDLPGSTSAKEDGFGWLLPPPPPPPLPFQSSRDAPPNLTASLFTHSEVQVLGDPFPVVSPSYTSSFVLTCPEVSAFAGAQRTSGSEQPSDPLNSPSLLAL

The test addresses Protein FosB (Mus musculus) (UniProt P13346). The experiment in a line: activators of delta FosB homodimer, primary screen, biochemical, fluorescence polarization, TAMRA-CDK5 oligo, single point (AID 493131).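 Note: fluorescence polarization rise as delta FosB binds a TAMRA Cdk5 AP-1 oligo.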 Particulars: purified delta FosB, at 25 µM, stronger effect = higher value, percent of positive-control signal above neutral wells. A general note: Polarisation of emitted light reports the rotation of a fluorescent probe.
In the case of `COc1ccc2sc(N(CCCN(C)C)C(=O)c3ccc(S(=O)(=O)N(C)C4CCCCC4)cc3)nc2c1`, the activation is 15.3% (inactive).

Turning to `CCCc1nc2c([nH]1)C(c1cccnc1)C(C#N)=C(N)O2` (centres undefined), the activation is -0.0522% (inactive).

For the molecule `Cc1ccccc1-c1nc(CS(=O)(=O)CC(=O)N2CCc3ccccc3C2)c(C)o1`, the activation was -5.6% (inactive). With `COc1cccc(-c2cc3nc4c(c(N5CCC6(CC5)OCCO6)n3n2)CCCC4)c1`, the activation was -1.84% (inactive). Turning to `CCC(CO)Oc1cc(NC(=O)c2cccc(F)c2)c2ncn(C(C)C)c2c1` (centres undefined), the activation was 7.98% (inactive). On to `Cc1ccc(NC(=O)Cn2nnc(C(=O)NCc3ccco3)c2N)c(C)c1`, for which the activation was 14.6% (inactive). On to `COc1ccc(Cn2c(=S)[nH]c3cc(C(=O)N4CCCCC4)ccc3c2=O)cc1`, for which the activation is 67.5% (active). For the molecule `COc1ccc(C(=O)n2nc(-c3ccc(Cl)cc3)nc2N)cc1OC`, the activation was 30.9% (active). Turning to `C#CCOCCOCCOCCNc1nc(N2CCN(C(=O)[C@H](CCC(=O)O)n3cc(CN)nn3)CC2)nc(N2CCN(C(=O)[C@H](CCC(=O)O)n3cc(CN)nn3)CC2)n1`, the activation was -0.339% (inactive).

As to `O=C(/C=C/c1ccc(F)cc1)NC(=S)NNC(=O)c1cccnc1`, the activation was -8.6% (inactive). Regarding `CCN(CC)CCOc1ccc2c(c1)C(=NNC(=O)c1ccccn1)c1cc(OCCN(CC)CC)ccc1-2`, the activation was 79.1% (active). Consider `COc1cc2[nH]c(=O)n(CCC(=O)NC3CCN(Cc4ccccc4)CC3)c(=O)c2cc1OC`, for which the activation was -7.1% (inactive). With `CCCCC(NS(=O)(=O)c1ccc(C)cc1)C(=O)Oc1ccc2c3c(c(=O)oc2c1)CCC3` (centres undefined), the activation was -11.5% (inactive). As for `C/C(CC(=O)NCc1ccc(Cl)cc1)=N\NC(=O)COc1ccc(C)cc1Br`, the activation is -6.55% (inactive).

Consider `CCCCn1c(N)c(N(CCC(C)C)C(=O)COC(=O)c2cccnc2OCC)c(=O)[nH]c1=O`, for which the activation is 1.39% (inactive). For `Cc1ccc(C(=O)NNC(=O)c2ccc3c(c2)OCCO3)cc1`, the activation is -13% (inactive). On to `CCc1ccccc1NC(=O)CN(C)C(=O)c1cc(C2CC2)nn1-c1ccccc1`, for which the activation is -9.06% (inactive).

With `CCOCCCNC(=O)C(NC(=O)c1ccc(=O)[nH]c1)c1ccc(Cl)cc1` (centres undefined), the activation was -7.55% (inactive). `COC(=O)c1ccc(C(=O)Nc2cc(Cl)ccc2Cl)cc1NC(=O)c1ccccc1C`: the activation was -4.76% (inactive). In the case of `O=S(=O)(Nc1ccc(OC(F)(F)F)cc1)c1cccc2nonc12`, the activation is 2.63% (inactive).

As for `COc1ccc(CNC(=O)C(C)n2nc(C)c3c(C)n(-c4ccccc4)nc3c2=O)c(OC)c1` (centres undefined), the activation was -16.4% (inactive). On to `CC(C)n1cnc2c(NCc3ccccc3)cc(OCC3CCN(C)CC3)cc21`, for which the activation is 91.8% (active). `COc1ccc(C)cc1NC(=O)CSc1ccc(Cl)cc1`: the activation is -7.74% (inactive). For the molecule `CCOc1ccc2nc(N(CCN(C)C)C(=O)c3ccc4ccccc4c3)sc2c1`, the activation was 18.5% (active). Next, `COc1ccc(CCN(Cc2cc3cccc(C)c3[nH]c2=O)C(=O)N2CCCC2)cc1OC`: -15.7% (inactive).

For `N#CCCN1CCN(S(=O)(=O)c2ccc(S(=O)(=O)NC3CCCCC3)cc2)CC1`, the activation is -3.88% (inactive). Turning to `O=C(NCCOc1ccccc1F)Nc1ccc(Br)cc1`, the activation was -2.98% (inactive). As for `CN1CCN(CCCNC(=O)c2cc3c(=O)oc4ccccc4c3s2)CC1`, the activation is -39.5% (inactive).

As for `CC(=O)c1cccc(-c2ccc(CN3C(CC(C)C)C(=O)N(Cc4cn(CC5CCCCC5)nn4)CCS3(=O)=O)cc2)c1` (centres undefined), the activation was -19.5% (inactive). Turning to `CC(=O)N1CC(=O)N(CC(=O)Nc2ccc(Br)cc2)C1=S`, the activation was -0.232% (inactive). On to `COc1ccc(NC(=O)CSc2nc(N)c(-c3ccccc3)c(=O)[nH]2)cc1`, for which the activation is -6.21% (inactive). As to `CN(C)C(=O)CSc1n[nH]c(-c2ccco2)n1`, the activation was 7.7% (inactive). Next, `COc1cc(/C=C/C(=O)Nc2ccc(OC)c(S(=O)(=O)N3CCOCC3)c2)ccc1OCC#N`: -6.09% (inactive); `NC(=O)c1cc(S(=O)(=O)N2CCCC2)ccc1OCc1ccc(F)cc1`: -1.72% (inactive). Under `Cc1ccc(NC(=O)COc2ccc(/C=C3/NC(=O)NC3=O)cc2)cc1` stands 73.1% (active). Under `C[C@@H](CN1CCC[C@H]1CN1C(N)=NC[C@@H]1Cc1ccccc1)N1C[C@@H](Cc2ccccc2)N(CCCC2CCCC2)C1=N` stands -7.85% (inactive). Regarding `Nc1nonc1-n1nnc(C(=O)N/N=C/C2CCCCC2)c1-c1ccccc1`, the activation was -11.3% (inactive).

As for `O=C(Nc1ccccc1C(F)(F)F)c1cc(-c2ccc(O)cc2)on1`, the activation was 0.0145% (inactive). As to `CN(C)CC(O)COc1ccc(C(C)(C)c2ccc(OCC(O)CN(C)C)cc2)cc1` (centres undefined), the activation was 20% (active). With `CCN1CCN(c2nc(Nc3cccc(F)c3)nc(N)c2[N+](=O)[O-])CC1`, the activation is 10.8% (inactive). On to `CCN(CC(=O)Nc1c(F)cccc1F)C(=O)Cc1cccs1`, for which the activation was 3.46% (inactive). In the case of `COc1ccc(CCNC(=O)C2CCCN2C(=O)Nc2ccccc2)cc1OC` (centres undefined), the activation was 1.24% (inactive). Next, `O=C(NCc1ccccc1)C1CCCN(S(=O)(=O)c2cccs2)C1` (centres undefined): -3.74% (inactive); `Cc1cc(C)n2nc(CNS(=O)(=O)c3c(F)c(F)c(F)c(F)c3F)nc2n1`: -1.9% (inactive); `CCCCC(c1nnnn1CS(=O)(=O)c1ccc(C)cc1)N1CCC(C(N)=O)CC1` (centres undefined): -1.34% (inactive). As to `COc1ccc(N(C)S(=O)(=O)c2ccc3c(c2)CC(C)N3C(=O)C2CC2)c(OC)c1` (centres undefined), the activation was -12.2% (inactive). For the molecule `O=C1/C(=C/c2coc3ccc(O)cc3c2=O)SC(=S)N1c1ccccc1`, the activation was 45.3% (active). As for `CCN(CC)CCCNC(=S)N(CCO)Cc1cc2cc3c(cc2[nH]c1=O)OCO3`, the activation is -3.62% (inactive). Take `CC(=O)Nc1ccc(C(=O)CSc2nnc(Cc3ccccc3)o2)cc1`: the activation was 32.2% (active). Next, `O=C(NCc1ccco1)c1ccc(Cn2c(=O)c3sccc3n(Cc3ccc(F)cc3)c2=O)cc1`: -6.02% (inactive); `CCCCn1c(N)c(N(CC(C)C)C(=O)c2ccc(-n3c(C)ccc3C)cc2)c(=O)[nH]c1=O`: 8.61% (inactive); `N#CC(C#N)=CN=c1ccn(Cc2ccc(Cl)cc2Cl)cc1`: -0.0405% (inactive). Take `Cc1cc(C)c(C#N)c(SCC(=O)Nc2ccccc2)n1`: the activation was 3.54% (inactive). Take `Cc1ccc2c(c1)C1CN(C)CCC1N2C(=S)Nc1ccc(OC(F)F)cc1` (centres undefined): the activation is -5.28% (inactive). For `O=C(COc1coc(CN2CCN(c3ccccc3F)CC2)cc1=O)N1CCc2ccccc21`, the activation is 21.9% (active). Regarding `CC(C)Nc1ccc(-n2nc3ccccc3[n+]2[O-])cc1`, the activation is -2.96% (inactive). For the molecule `Brc1ccccc1C1Nc2cccc3cccc(c23)N1`, the activation is -8.49% (inactive). Regarding `Cc1ccc2nc(NC(=O)C3CCN(S(=O)(=O)c4ccc5c(c4)oc(=O)n5C)CC3)sc2c1`, the activation was 28.8% (active).

On to `O=C(O)C1C2C=CC(O2)C1C(=O)Nc1ccccn1` (centres undefined), for which the activation is 2.08% (inactive). Under `O=C(Cn1cc(-c2nnnn2-c2ccc(Cl)cc2)c(=O)c2ccccc21)c1ccccc1` stands 114% (active); under `Cc1cc(=O)[nH]c2nnnn12`, -4.86% (inactive); under `Nc1nnc(SCC(=O)OCc2ccc(Cl)c(Cl)c2)s1`, -5.37% (inactive). With `Cc1ccc(-c2cc(C(=O)NCc3cn(C)nc3C)c3cc(Br)ccc3n2)cc1`, the activation is 36.8% (active).

As for `Cc1cccc(C)c1NC(=O)C1(C)c2cccc[n+]2CC(=O)N1Cc1cccs1` (centres undefined), the activation was -6.06% (inactive). For the molecule `COc1ccc2[nH]c(C(=O)N/N=C/c3cc(OC)c(OC)c(OC)c3)cc2c1`, the activation is -21.6% (inactive). As for `CC(=O)N1CSCC1C(=O)O` (centres undefined), the activation was 0.385% (inactive). Turning to `O=c1[nH]snc1-c1c(Cl)cccc1Cl`, the activation was -3.4% (inactive). Take `Cc1ccc2nc(N(CCN(C)C)C(=O)C3=COCCO3)sc2c1`: the activation was -2.06% (inactive).

As to `Cn1c(=O)n(C)c2cc(/C=N/NC(=O)c3cccc(Br)c3)ccc21`, the activation is 10.7% (inactive). Take `COc1ccccc1C(=O)COC(=O)CNS(=O)(=O)c1ccc(NC(C)=O)cc1`: the activation was -5.62% (inactive). Next, `O=c1c(/C=N/O)coc2ccc(Cl)cc12`: -6.61% (inactive); `CCCCNC(=O)C(C)N(CCN(C)C)C(=O)CCCN1C(=O)NC(c2ccc(Cl)cc2)C(C(=O)OCc2ccccc2)=C1C` (centres undefined): -3.28% (inactive). Next, `N#Cc1c(N)nc2c3c(sc(=N)c2c1N)NC(=O)CC3c1ccccc1Cl` (centres undefined): 57.2% (active); `COc1ccc(C(=O)Nc2ccccc2C(=O)N2CCN(c3ccccc3)CC2)cc1`: -0.701% (inactive). As to `COc1ccc(C(=O)n2nc(C)c(Br)c2C)cc1OC`, the activation is 3.74% (inactive). With `c1ccc(CN2CCC(N=C3NN=C(c4ccc5c(c4)OCCO5)CS3)CC2)cc1`, the activation was 18.3% (active). On to `CCOC(=O)c1cc(=O)c2ccc(OCc3ccccc3)cc2o1`, for which the activation was -2.05% (inactive). On to `COC(=O)c1ccc(CNC(=O)c2ccc3oc(C(C)C)nc3c2)cc1`, for which the activation is -7.42% (inactive).

On to `COc1ccc(NC(=O)C2CCN(S(=O)(=O)c3ccc4[nH]c(=O)oc4c3)CC2)c(OC)c1`, for which the activation was 1.87% (inactive). For the molecule `S=c1c2[nH]cnc2ncn1CCSc1ncnc2nc[nH]c12`, the activation was 3.83% (inactive). As for `Cc1onc(-c2ccccc2Cl)c1C(=O)N(Cc1ccc(N(C)C)cc1)C(C)C`, the activation is -12.7% (inactive). Regarding `Cc1ccc(-c2cc(C(=O)N/N=C/C=C/c3ccccc3)n[nH]2)o1`, the activation was 23.5% (active). In the case of `C#CCOCCOCCOCCNc1nc(N2CCN(C(=O)[C@H](CCCCN)n3cc([C@@H](N)C(C)CC)nn3)CC2)nc(N2CCN(C(=O)[C@H](Cc3ccc(O)cc3)n3cc([C@@H](N)C(C)CC)nn3)CC2)n1` (some centres undefined), the activation is 15.3% (inactive). For the molecule `CS(=O)(=O)N(CC(=O)N1CCN(Cc2ccccc2)CC1)c1ccc2c(c1)OCCO2`, the activation is -2.7% (inactive). Next, `CC(C)CN(C(=O)COC(=O)c1ccc(Cl)c(N)c1)c1c(N)n(Cc2ccccc2)c(=O)[nH]c1=O`: 0.351% (inactive); `COc1ccc(NC(=O)CCC(=O)N2CCN(S(=O)(=O)c3ccc(C)cc3)CC2)c(OC)c1`: -2.45% (inactive); `O=C(Cn1nnc(-c2ccc3c(c2)OCO3)n1)NCc1ccco1`: 33.3% (active).

As to `COc1cc(C(=S)NCc2ccccc2)cc(Br)c1O`, the activation was -3.42% (inactive). `O=C(Cc1ccc(Br)cc1)NCCN1CCOCC1`: the activation is 7.04% (inactive).
